Here are results for one sequence from publication PMC7862700, “An all-to-all approach to the identification of sequence-specific readers for epigenetic DNA modifications on cytosine”.

Experiment in all cases: DAPPL (digital affinity profiling via proximity ligation, sequencing); 10 mM Tris-HCl pH 7.5, 50 mM NaCl, 1 mM DTT, 4% glycerol, room temperature, 30 min; GST-TFs on glutathione beads, 16-mer random dsDNA library, 0.1% formaldehyde crosslink after washing; high values mean tight binding
One assay addresses T1, FEV (Homo sapiens, UniProt Q99581 1-238).
T1 sequence: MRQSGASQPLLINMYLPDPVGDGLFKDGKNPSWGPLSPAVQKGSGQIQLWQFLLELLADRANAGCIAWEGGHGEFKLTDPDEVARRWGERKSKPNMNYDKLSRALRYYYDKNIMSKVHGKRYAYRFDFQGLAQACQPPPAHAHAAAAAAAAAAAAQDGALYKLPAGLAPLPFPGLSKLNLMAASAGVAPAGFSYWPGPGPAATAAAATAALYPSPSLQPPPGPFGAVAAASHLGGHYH
The settings on record: protein: recombinant; tags: N-terminal GST; dsDNA, one strand shown. The essentials: (§1)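 Human transcription factors carrying a GST fusion were produced in yeast, bound to glutathione beads, tagged with DNA barcodes and pooled together with a tag-only sample. Each pool was held with 200 nmole of a random double-stranded 16-mer DNA library in Tris/NaCl/DTT/glycerol buffer for 30 min at room temperature, then washed, crosslinked in 0.1% formaldehyde, proximity-ligated with BsaI/T4 ligase (1 h, 37 °C), PCR-amplified and sequenced on an Illumina NextSeq500. Binding signal is the read frequency of each hexamer for a given factor divided by its frequency in the tag-only sample.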

Another assay concerns the target ETV5 (Homo sapiens, UniProt P41161 1-510). As to conditions: protein: recombinant; tags: N-terminal GST; dsDNA, one strand shown. The essentials:
as §1

A further assay has as its target HSF1 (Homo sapiens, UniProt Q00613 1-529). As to conditions: protein: recombinant; tags: N-terminal GST; chain copies: 3; dsDNA, one strand shown. The essentials: as §1
Another assay concerns the target T2, SPIC (Homo sapiens, UniProt Q8N5J4 1-248).
T2 sequence: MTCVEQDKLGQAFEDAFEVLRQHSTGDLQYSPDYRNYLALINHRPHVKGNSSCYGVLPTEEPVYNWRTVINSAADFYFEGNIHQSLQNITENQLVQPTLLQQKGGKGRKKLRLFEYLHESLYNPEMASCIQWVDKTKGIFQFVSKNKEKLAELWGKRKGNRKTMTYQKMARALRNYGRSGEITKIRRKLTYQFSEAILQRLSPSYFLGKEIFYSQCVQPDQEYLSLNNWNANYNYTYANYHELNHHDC
The settings on record: protein: recombinant; tags: N-terminal GST; dsDNA, one strand shown. In a few lines:
as §1

The next assay addresses ELF4 (Homo sapiens, UniProt Q99607 1-663). As to conditions: protein: recombinant; tags: N-terminal GST; dsDNA, one strand shown. The essentials: as §1
A further assay concerns the target T3, ELK4 (Homo sapiens, UniProt P28324-2 1-405).
T3 sequence: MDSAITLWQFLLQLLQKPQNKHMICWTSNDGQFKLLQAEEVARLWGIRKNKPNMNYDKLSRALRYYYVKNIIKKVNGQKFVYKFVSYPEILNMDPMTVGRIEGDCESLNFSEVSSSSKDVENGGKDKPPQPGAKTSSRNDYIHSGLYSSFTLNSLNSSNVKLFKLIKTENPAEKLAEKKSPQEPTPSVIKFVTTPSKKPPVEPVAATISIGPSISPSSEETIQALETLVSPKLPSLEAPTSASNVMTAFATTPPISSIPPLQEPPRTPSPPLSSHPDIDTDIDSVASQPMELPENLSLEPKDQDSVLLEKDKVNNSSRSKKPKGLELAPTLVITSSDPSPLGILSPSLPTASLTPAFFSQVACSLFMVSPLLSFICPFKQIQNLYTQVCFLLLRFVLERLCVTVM
As to conditions: protein: recombinant; tags: N-terminal GST; dsDNA, one strand shown. The essentials: as §1

Another assay addresses T4, ETV2 (Homo sapiens, UniProt O00321 1-342).
T4 sequence: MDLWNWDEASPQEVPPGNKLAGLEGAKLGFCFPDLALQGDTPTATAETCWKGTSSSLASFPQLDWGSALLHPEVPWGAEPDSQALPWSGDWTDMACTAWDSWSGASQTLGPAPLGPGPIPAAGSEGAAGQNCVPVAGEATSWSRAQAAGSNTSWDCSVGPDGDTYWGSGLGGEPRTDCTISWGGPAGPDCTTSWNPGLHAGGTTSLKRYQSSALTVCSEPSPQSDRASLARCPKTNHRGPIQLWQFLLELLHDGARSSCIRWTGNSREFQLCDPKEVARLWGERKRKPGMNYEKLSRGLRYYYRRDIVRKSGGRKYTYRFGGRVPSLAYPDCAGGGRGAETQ
As to conditions: protein: recombinant; tags: N-terminal GST; dsDNA, one strand shown. The essentials:
as §1

The target of a further assay is T5, ELF3 (Homo sapiens, UniProt P78545 1-371).
T5 sequence: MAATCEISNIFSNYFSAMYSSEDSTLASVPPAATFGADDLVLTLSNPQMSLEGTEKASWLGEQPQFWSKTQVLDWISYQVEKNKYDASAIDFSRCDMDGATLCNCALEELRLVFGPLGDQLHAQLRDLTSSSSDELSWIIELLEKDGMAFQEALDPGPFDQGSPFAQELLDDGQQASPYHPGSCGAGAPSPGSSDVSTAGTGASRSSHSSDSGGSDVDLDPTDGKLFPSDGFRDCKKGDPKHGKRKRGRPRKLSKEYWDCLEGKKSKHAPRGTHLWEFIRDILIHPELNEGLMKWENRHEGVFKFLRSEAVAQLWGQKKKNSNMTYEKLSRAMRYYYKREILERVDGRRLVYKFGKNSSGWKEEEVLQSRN
The settings on record: protein: recombinant; tags: N-terminal GST; dsDNA, one strand shown. The essentials: as §1

A further assay addresses CRX (Homo sapiens, UniProt O43186 1-299). The settings on record: protein: recombinant; tags: N-terminal GST; dsDNA, one strand shown. In a few lines: as §1
For another assay, the target named is ETV1 (Homo sapiens, UniProt P50549 1-477). The settings on record: protein: recombinant; tags: N-terminal GST; dsDNA, one strand shown. The essentials: as §1
ETV1, sequence (P50549 whole entry): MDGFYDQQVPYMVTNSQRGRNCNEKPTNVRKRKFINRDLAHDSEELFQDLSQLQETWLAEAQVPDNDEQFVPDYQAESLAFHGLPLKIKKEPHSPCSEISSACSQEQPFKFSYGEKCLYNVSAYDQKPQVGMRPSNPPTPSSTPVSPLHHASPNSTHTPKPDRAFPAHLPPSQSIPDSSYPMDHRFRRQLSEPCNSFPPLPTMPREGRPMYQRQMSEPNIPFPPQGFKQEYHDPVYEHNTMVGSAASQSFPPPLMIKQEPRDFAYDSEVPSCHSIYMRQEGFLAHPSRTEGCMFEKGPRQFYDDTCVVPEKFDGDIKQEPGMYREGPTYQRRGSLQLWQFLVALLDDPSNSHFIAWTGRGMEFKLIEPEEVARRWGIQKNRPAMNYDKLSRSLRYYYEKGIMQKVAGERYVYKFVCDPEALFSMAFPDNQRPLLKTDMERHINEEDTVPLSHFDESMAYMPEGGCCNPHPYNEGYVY
The next assay concerns the target T6, ERF (Homo sapiens, UniProt P50548 1-548).
T6 sequence: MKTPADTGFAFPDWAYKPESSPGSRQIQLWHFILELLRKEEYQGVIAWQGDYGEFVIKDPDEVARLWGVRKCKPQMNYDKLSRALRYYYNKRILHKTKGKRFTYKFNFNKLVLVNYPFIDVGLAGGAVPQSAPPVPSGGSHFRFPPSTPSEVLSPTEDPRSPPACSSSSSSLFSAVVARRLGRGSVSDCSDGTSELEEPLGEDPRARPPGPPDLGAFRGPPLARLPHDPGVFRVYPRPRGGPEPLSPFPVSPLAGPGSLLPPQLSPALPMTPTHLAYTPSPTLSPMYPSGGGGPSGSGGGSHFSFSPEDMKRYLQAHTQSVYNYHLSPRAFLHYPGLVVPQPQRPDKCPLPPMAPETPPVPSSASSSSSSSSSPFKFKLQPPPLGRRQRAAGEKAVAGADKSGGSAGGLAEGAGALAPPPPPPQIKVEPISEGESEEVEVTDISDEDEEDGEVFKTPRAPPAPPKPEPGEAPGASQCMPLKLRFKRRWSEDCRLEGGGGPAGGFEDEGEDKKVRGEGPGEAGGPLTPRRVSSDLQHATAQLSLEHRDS
The settings on record: protein: recombinant; tags: N-terminal GST; dsDNA, one strand shown. The essentials:
as §1

Another assay addresses T7, ETV3L (Homo sapiens, UniProt Q6ZN32 1-361).
T7 sequence: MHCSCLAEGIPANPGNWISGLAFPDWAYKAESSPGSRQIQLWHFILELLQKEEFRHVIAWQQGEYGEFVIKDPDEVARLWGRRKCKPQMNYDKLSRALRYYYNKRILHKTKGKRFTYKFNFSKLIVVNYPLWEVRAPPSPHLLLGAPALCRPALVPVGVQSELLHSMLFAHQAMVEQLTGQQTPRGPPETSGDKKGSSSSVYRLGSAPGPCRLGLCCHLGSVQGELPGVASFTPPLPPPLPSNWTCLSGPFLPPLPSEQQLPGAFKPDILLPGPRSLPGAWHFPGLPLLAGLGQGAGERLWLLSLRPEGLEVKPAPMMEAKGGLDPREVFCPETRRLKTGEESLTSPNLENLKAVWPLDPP
As to conditions: protein: recombinant; tags: N-terminal GST; dsDNA, one strand shown. The essentials:
as §1

The next assay has as its target T8, ETS2 (Homo sapiens, UniProt P15036 1-469).
T8 sequence: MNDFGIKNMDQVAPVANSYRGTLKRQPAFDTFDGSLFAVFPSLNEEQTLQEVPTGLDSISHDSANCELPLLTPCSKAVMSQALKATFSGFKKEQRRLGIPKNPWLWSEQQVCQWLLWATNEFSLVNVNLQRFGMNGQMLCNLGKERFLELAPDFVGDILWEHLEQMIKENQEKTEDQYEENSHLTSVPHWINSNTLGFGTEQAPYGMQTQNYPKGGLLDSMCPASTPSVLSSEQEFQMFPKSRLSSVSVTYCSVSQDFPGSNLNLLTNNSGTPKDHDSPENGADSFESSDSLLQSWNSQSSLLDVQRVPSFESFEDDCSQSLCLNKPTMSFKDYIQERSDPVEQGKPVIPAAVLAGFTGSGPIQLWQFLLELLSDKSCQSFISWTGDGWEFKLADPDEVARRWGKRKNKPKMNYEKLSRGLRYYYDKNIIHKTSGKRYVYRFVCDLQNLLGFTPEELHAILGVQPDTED
As to conditions: protein: recombinant; tags: N-terminal GST; dsDNA, one strand shown. In a few lines:
as §1

A further assay concerns the target T9, SPDEF (Homo sapiens, UniProt O95238 1-335).
T9 sequence: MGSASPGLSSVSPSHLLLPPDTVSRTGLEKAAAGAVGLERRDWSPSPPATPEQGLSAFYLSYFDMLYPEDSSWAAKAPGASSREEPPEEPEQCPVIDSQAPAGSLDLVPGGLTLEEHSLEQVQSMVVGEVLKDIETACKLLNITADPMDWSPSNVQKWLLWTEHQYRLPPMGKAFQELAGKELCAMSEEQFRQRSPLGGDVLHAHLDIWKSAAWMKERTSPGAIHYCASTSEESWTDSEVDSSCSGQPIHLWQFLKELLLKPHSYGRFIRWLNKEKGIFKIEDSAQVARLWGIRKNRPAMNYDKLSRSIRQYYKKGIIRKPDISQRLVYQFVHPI
As to conditions: protein: recombinant; tags: N-terminal GST; dsDNA, one strand shown. The essentials: as §1

For another assay, the target named is T10, ETV7 (Homo sapiens, UniProt Q9Y603 1-341).
T10 sequence: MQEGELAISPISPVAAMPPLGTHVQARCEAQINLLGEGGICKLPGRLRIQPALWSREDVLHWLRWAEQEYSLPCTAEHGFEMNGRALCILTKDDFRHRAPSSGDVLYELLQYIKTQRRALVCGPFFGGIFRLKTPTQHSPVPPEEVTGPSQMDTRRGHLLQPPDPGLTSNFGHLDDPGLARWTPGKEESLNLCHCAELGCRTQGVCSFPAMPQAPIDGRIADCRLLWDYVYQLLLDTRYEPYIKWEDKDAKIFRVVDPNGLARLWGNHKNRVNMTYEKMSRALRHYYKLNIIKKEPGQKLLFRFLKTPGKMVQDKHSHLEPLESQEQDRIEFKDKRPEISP
The settings on record: protein: recombinant; tags: N-terminal GST; dsDNA, one strand shown. The essentials: as §1

The next assay has as its target T11, ELF5 (Homo sapiens, UniProt Q9UKW6-2 1-255).
T11 sequence: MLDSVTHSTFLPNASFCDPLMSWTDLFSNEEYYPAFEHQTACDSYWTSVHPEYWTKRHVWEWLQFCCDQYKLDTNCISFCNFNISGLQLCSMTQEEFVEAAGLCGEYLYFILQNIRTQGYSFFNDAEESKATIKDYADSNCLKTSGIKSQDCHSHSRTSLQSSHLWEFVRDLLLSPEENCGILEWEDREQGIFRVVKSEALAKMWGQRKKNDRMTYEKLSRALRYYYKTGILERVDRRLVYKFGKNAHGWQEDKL
As to conditions: protein: recombinant; tags: N-terminal GST; dsDNA, one strand shown. In a few lines:
as §1

For a further assay, the target named is T12, ETV3 (Homo sapiens, UniProt P41162-2 1-143).
T12 sequence: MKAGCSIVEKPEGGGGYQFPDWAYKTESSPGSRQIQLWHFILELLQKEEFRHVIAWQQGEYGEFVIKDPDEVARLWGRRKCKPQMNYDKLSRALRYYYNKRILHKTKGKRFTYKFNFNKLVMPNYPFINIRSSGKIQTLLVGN
The settings on record: protein: recombinant; tags: N-terminal GST; dsDNA, one strand shown. In a few lines: as §1

For a further assay, the target named is ETV6 (Homo sapiens, UniProt P41212 1-452). As to conditions: protein: recombinant; tags: N-terminal GST; dsDNA, one strand shown. The essentials:
as §1

ETV5, sequence (P41161 whole entry): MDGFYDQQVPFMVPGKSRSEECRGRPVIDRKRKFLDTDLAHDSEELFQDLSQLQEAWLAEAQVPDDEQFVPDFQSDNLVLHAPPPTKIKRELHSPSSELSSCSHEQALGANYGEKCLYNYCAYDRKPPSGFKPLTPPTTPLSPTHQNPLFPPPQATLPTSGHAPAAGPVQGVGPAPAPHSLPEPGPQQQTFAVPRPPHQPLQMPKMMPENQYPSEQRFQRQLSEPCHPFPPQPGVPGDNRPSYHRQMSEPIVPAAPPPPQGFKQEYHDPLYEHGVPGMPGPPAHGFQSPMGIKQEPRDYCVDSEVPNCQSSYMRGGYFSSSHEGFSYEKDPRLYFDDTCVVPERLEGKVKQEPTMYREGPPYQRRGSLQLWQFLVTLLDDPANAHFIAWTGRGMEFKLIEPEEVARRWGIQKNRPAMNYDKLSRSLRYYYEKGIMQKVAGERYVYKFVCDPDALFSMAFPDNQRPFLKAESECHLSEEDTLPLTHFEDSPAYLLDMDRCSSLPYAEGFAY
CRX, sequence (O43186 whole entry): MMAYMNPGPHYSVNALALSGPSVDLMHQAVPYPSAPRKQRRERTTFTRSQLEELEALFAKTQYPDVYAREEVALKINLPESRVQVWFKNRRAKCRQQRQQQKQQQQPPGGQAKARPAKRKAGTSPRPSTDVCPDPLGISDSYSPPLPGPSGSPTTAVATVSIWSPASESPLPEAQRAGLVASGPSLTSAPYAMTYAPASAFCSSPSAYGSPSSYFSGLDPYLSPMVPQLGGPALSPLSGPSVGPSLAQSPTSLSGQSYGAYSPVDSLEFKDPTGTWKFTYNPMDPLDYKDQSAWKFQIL
ETV6, sequence (P41212 whole entry): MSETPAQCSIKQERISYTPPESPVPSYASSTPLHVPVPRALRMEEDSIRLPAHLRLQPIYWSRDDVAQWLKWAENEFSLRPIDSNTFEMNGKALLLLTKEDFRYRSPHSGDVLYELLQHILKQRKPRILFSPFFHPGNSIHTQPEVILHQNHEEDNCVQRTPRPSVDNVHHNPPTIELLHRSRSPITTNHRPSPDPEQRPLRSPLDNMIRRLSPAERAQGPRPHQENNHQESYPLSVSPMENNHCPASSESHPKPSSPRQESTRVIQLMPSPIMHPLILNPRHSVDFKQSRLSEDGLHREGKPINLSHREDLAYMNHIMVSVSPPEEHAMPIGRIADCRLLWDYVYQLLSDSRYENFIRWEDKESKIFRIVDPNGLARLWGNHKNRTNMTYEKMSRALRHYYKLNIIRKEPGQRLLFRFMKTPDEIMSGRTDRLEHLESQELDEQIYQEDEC
ELF4, sequence (Q99607 whole entry): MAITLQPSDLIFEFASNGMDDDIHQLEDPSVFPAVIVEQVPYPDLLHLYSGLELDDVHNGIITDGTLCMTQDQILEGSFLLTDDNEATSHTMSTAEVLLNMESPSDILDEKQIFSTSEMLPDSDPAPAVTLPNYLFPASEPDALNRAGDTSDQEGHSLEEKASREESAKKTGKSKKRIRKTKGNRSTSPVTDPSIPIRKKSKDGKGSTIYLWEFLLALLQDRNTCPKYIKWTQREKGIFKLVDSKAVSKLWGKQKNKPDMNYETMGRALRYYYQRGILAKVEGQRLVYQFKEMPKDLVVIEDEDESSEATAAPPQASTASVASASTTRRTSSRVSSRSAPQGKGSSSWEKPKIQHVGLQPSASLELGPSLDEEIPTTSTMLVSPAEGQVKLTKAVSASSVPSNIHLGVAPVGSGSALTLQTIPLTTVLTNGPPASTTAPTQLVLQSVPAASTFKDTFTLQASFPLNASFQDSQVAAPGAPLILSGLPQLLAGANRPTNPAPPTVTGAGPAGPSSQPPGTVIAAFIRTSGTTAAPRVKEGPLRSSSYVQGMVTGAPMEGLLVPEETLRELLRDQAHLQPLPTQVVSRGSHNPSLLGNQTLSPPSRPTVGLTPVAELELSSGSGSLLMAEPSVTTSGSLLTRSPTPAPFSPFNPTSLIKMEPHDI
HSF1, sequence (Q00613 whole entry): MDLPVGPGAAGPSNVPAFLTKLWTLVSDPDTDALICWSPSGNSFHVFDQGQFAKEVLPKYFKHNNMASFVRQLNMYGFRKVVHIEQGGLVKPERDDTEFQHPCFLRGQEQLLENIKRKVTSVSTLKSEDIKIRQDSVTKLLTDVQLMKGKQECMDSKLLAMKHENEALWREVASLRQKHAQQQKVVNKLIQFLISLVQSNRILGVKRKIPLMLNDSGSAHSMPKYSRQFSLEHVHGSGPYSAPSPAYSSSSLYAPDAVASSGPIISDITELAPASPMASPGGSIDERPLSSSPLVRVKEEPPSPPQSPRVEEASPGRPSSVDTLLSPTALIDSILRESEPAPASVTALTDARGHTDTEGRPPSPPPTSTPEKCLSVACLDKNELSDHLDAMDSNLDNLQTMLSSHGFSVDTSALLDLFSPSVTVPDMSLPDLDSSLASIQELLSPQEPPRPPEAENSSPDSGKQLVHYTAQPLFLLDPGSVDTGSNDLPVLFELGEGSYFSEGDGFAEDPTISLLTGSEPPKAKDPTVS

With AAACTC, the binding signal with FEV is 1.18 fold enrichment (6-mer frequency, TF over GST control); with ETV5, 1.22 fold enrichment (6-mer frequency, TF over GST control); with HSF1, 1.18 fold enrichment (6-mer frequency, TF over GST control); in the assay with SPIC it was 1.26 fold enrichment (6-mer frequency, TF over GST control); in the assay with ELF4, 1.22 fold enrichment (6-mer frequency, TF over GST control); with ELK4 it was 1.04 fold enrichment (6-mer frequency, TF over GST control). The binding signal was 1.3 fold enrichment (6-mer frequency, TF over GST control) with ETV2; 1.25 fold enrichment (6-mer frequency, TF over GST control) in the assay with ELF3; 1.18 fold enrichment (6-mer frequency, TF over GST control) with CRX; 1.22 fold enrichment (6-mer frequency, TF over GST control) with ETV1; 1.24 fold enrichment (6-mer frequency, TF over GST control) with ERF; 1.17 fold enrichment (6-mer frequency, TF over GST control) with ETV3L. Also, the binding signal in the assay with ETS2 was 1.19 fold enrichment (6-mer frequency, TF over GST control); with SPDEF, 1.07 fold enrichment (6-mer frequency, TF over GST control); with ETV7, 1.24 fold enrichment (6-mer frequency, TF over GST control); with ELF5, 1.21 fold enrichment (6-mer frequency, TF over GST control); with ETV3, 1.15 fold enrichment (6-mer frequency, TF over GST control); in the assay with ETV6, 1.25 fold enrichment (6-mer frequency, TF over GST control).
